# In the supplement of paper PMC6555819:
# Test system: VDR:RXRa (NR concentration 270 nM, RXRa partner concentration 90 nM)
# Test: PBM binding z-score (relative to random genomic background probes); higher = stronger binding; sequences stand for … in GC…GCGATTGACAGCGTAGAATGAAGG
# Method: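 Protein-binding microarray (Agilent 4x180K custom design, double-stranded 60-nt probes: 5' GC cap, 34-nt variable region, 24-nt constant primer region; full probe sequence given). Purified or IVT nuclear receptor:RXRα heterodimers (3:1 NR:RXRα, mostly 270:90 nM) or homodimers were incubated for 1 h in PBS with 2% milk and no ligand, then detected with Alexa488 antibodies. Fluorescence from o1-orientation probes (~5 replicates averaged) was converted to z-scores against 500 random hg19 background probes. Variable regions are seed direct-repeat (DR0–DR5) sites, all their single-nucleotide variants and half-site ablations.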
row,Sequence,PBM binding z-score
1,AGAATGAGGCTATTAAGATCAGGGAATTGCGGTC,-0.0838
2,ACAGACAGGTGATGAAGGTAACTCGGGCTATCAT,0.101
3,GCTGCTAGGTCAGGTTGGTCAGCTAGCGGGTACG,0.267
4,AGAACGAGGGCAATGAGTTGATAGGACGGGTGGC,5.22
5,CTGACTGGGGCATAAGGTTACCATAAGCCAGCCC,0.451
6,CCGACTGGGGCAAAGGGTACCATACTCAGTACGA,0.4
7,CGAACTAGGTCATTGACAGGATAGTGAATAGTAA,1.64
8,CCTACTGTGCCAAGGTCATTGATCAGTCAAAGCA,3.52
9,CCTTACGGGCCACTCCAGGTTATAGCATCGGAGT,-0.25
10,GCTAGCAGGCCATTTGGTTCACTCAATGACGGGC,1.28
11,ATCTCTAGGTAACAAGTCCAGTGAAAGAGAGGAC,0.103
12,CGAACTAGGTCATCCAGGACAGTGTATACATTGA,4.57
13,CCTTCCGGGTCACTGACAGGTTATAGCATTTGGA,3.83
14,ATCGAAAGGTCGAGGTCAGTATAGAGAAAGGGAA,4.49
15,CCTAGTTGGTCAAGGTCACACAAGCTATAGGTAC,4.38
16,CGTCAAAGTTCAAGGTAACGTAACAGAAAGCAGC,3.78
17,TAGCCTAGGTCATGGGCGAGTATACCACGCGAAC,2.32
18,CTACCAAGGTGGACAAGGTCGTTGATTACTATTC,3
19,AACTCTAGGTAAAGATAGTTCAGTGAATGCAAAT,0.688
20,AGAATGAGGTTATACGTAGATCACGGAAGAAAGT,1.61

row,Sequence,PBM binding z-score
1,GCGACTGGGGGAAAGCAGGTTACCATAAGGTTGG,0.39
2,CCTTTCGGGTCACTCCAGGTTATAGCATCGGAGT,4.19
3,GCTAGTTGGTCAGTGAAAGGTCACACACCGGTCG,4.14
4,ACTTATGGGTCAACGAGGTTATAGCACGCGTATA,7.43
5,TCTATTACTTGAAGGGCAACCGACGAGTCCGTTT,1.28
6,CATACAGGGTCAGCTAGCCCAGAGTAGGGACGGC,2.52
7,CTTCGGAGGACAGAAGGTCAGAGCTGTCCGCTTT,0.953
8,ACTATAAGTTGAGACGAGGGCAACCGATAGGTTG,1.75
9,TCGACTAGGTTAGGGGCATTCAGAATGGCGTCGA,0.465
10,GATACAGGGTCAGCTAGAGGCCAGAGTTTGGAAA,3.36
11,CAAACTAGGTCACGAAAGGTCAAAGACGAATGAC,6.91
12,ATCTCTAGGTAAAGATAGATCAGTGAATGCAAAT,0.00458
13,CCTTACGGGTCACTACAGGTTATAGCATCGGAGT,4.06
14,CGAACTAGTTCAGAACAGGACAGTGAAGGATGAT,-0.0284
15,TTACCAAGGTGAGAGGTCGTTGATGCACGCCTTG,2.25
16,CCCACTGGGCCAAAAAGGTCATTGATGCCGATAA,4.94
17,CCTTACGGGTCACGCGGTTATAGCACGACGAGCG,4.4
18,GCTTGTAGATCAAGGTTAAGTAAGACTAAGCTAA,0.257
19,CCTTACGGGTCACTGACAGGTTATAGCCTTTGGA,3.77
20,TCTCCGAGGACACGAAGGTCAGAGCTTTCCAGAG,2.69
